An excerpt weighted towards active compounds, which were near 6.8% of everything screened.
C diff growth – blocks growth of Clostridium difficile. Clostridium difficile clinical isolate growth, OD600, 24 h; hits give low values. growth activity, negative = inhibition, % at 16 µg/mL (by protocol). 86,000 tested, 0.25% active. AID 1259249;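 active = mean growth activity at or below -80% and every replicate also at or below -80%; inconclusive = mean at or below -80% but some replicate above -80%; inactive = mean growth activity above -80%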;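 also: 0% = DMSO wells and -100% = levofloxacin 16 µg/mL wells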
Pf Dd2 growth – inhibitors of Plasmodium falciparum Dd2 growth; P. falciparum Dd2 growth, SYBR Green, 72 h; hits give low values; activity change, % at 10 µM; 94,000 tested, 2.3% active; in the data active = activity change below about -80%; inconclusive = no clear call, values can overlap the other calls
T cruzi growth-1 – inhibitors of T. cruzi proliferation. 77,000 tested, 5.9% active. inhibition, % at 8.34 µM. T. cruzi beta-gal in NIH3T3, GalScreen luminescence, 90 h;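 active = mean inhibition above about 93%, with at least 55% of replicates each passing it, limit read from the data, passing the limit was not always enough; inconclusive = only one of those two conditions holds; inactive = neither condition holds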
T cruzi growth-2 – blocks T. cruzi growth in NIH3T3 host cells; T. cruzi beta-gal in NIH3T3, GalScreen luminescence, 90 h; 5,600 tested, 72% active; inhibition, % at 8.35 µM; shares compounds with T cruzi growth-1;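 active = mean replicate inhibition above about 95% and at least 55% of replicates individually reaching it, limit read from the data; inconclusive = only one of the two criteria is met; inactive = neither criterion is met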
T cruzi growth-3 – blocks T. cruzi growth in NIH3T3 host cells; inhibition, % at 2.09 µM; shares compounds with T cruzi growth-1; 5,600 tested, 21% active; T. cruzi beta-gal in NIH3T3, GalScreen luminescence, 90 h; AID 651740;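 active = mean inhibition above about 95%, with at least 55% of replicates also reaching it, limit read from the data; inconclusive = meets just one of the two conditions; inactive = meets neither condition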;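 also: plate controls were neutral control median for no effect and positive control median for full effect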
3T3 cytotox – kills mouse NIH/3T3 fibroblasts; shares compounds with T cruzi growth-1; NIH/3T3 viability, CellTiter-Glo ATP luminescence, 90 h; cytotoxicity (signal decrease), % at 8.35 µM; 5,600 tested, 14% active; AID 651742;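 active = mean signal decrease across replicates above about 35% based on untreated-well scatter, with enough replicates individually passing, limit read from the data; inconclusive = no rule stated though some were filed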;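 also: 0% = median of neutral control wells and 100% = median of positive control wells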
NIH3T3 tox 2 – cytotoxicity in mouse NIH/3T3 fibroblasts; AID 651744; inhibition, % at 24.9 µM; NIH/3T3 viability, CellTiter-Glo ATP luminescence, 90 h; shares compounds with T cruzi growth-1; 5,600 tested, 56% active;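 active = mean loss of cell viability signal at or above a set limit, and enough replicates individually reaching it; inconclusive = meets only the mean limit or only the replicate share; inactive = meets neither condition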;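 also: 0% = median of neutral control wells and 100% = median of positive control wells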
Starred values were filed as active, the others as inactive; ? = inconclusive; nt = no result shown.

SMILES	C diff growth	Pf Dd2 growth	T cruzi growth-1	T cruzi growth-2	T cruzi growth-3	3T3 cytotox	NIH3T3 tox 2
C[C@H]1CN([C@@H](C)CO)C(=O)c2cc(/C=C/c3ccccc3)cnc2O[C@H]1CN(C)C(=O)c1cccc(F)c1	-3.3	-62.5	106.7	nt	nt	nt	nt
COc1ccccc1-c1ccc2c(c1)[C@H]1[C@H](CCN1S(=O)(=O)c1cn(C)cn1)[C@H](CO)N2	10.5	-10.3	37.1	nt	nt	nt	nt
CCC(=O)N1CC(=O)N2[C@H](C1)[C@H](c1ccc(-c3cccc(C(=O)N(C)C)c3)cc1)[C@@H]2CO	-1.3	-14.3	nt	nt	nt	nt	nt
C[C@H](CO)N1C[C@H](C)[C@H](CN(C)S(=O)(=O)c2ccccc2F)Oc2cc(C#Cc3cccc(F)c3)ccc2S1(=O)=O	25.2	-15.8	109.2*	102.8*	43.2	16.8	10.8
C[C@H](CO)N1C[C@H](C)[C@@H](CN(C)Cc2ccncc2)Oc2ncc(C3=CCCCC3)cc2C1=O	5.9	nt	22.6	nt	nt	nt	nt
Cc1ccc(S(=O)(=O)Nc2ccc3c(c2)C(=O)N([C@@H](C)CO)C[C@H](C)[C@@H](CN(C)Cc2ccccc2)OCCCC[C@@H](C)O3)cc1	6.4	-71.1	73.3	nt	nt	nt	nt
Cc1ccc(S(=O)(=O)N(C)C[C@@H]2Oc3cc(C#Cc4ccccc4)ccc3S(=O)(=O)N([C@@H](C)CO)C[C@@H]2C)cc1	3.7	-38.6	nt	nt	nt	nt	nt
C[C@H](CO)N1C[C@H](C)[C@@H](CN(C)Cc2ccccn2)Oc2cc(C3=CCCC3)ccc2S1(=O)=O	1.3	-24.1	nt	nt	nt	nt	nt
C[C@@H]1CCCCO[C@@H](CN(C)S(=O)(=O)c2ccc(F)cc2)[C@H](C)CN([C@H](C)CO)C(=O)c2cc(NC(=O)C3CCCCC3)ccc2O1	-3.0	-71.9	101.0*	107.5*	64.9	12.8	-8.0
C[C@H]1CN([C@@H](C)CO)S(=O)(=O)c2ccc(C#CC3CC3)cc2O[C@@H]1CN(C)C(=O)Cc1ccncc1	-2.7	-49.7	96.3*	104.0*	74.3	-30.3	-16.8
COc1ccc(S(=O)(=O)N(C)C[C@@H]2Oc3ncc(C#Cc4cccc(F)c4)cc3C(=O)N([C@H](C)CO)C[C@@H]2C)cc1	3.9	-77.1	?	106.9*	76.8	30.3	48.2*
CC(C)NC(=O)Nc1ccc2c(c1)C(=O)N([C@H](C)CO)C[C@@H](C)[C@@H](CN(C)Cc1ccncc1)OCCCC[C@@H](C)O2	16.9	-23.4	22.1	nt	nt	nt	nt
CNC[C@@H]1OCCCC[C@@H](C)Oc2ccc(NC(=O)NC3CCCCC3)cc2C(=O)N([C@@H](C)CO)C[C@H]1C	3.1	nt	5.7	nt	nt	nt	nt
COc1cccc(CN(C)C[C@@H]2OCc3ccccc3-c3c(n(C)c4ccccc34)C(=O)N([C@@H](C)CO)C[C@H]2C)c1	62.0	-69.4	nt	nt	nt	nt	nt
C[C@H](CO)N1C[C@H](C)[C@@H](CN(C)C(=O)NC2CCCCC2)Oc2ccc(NC(=O)Nc3cccc4ccccc34)cc2C1=O	-2.6	-11.5	0.0	nt	nt	nt	nt
C[C@H]1CN([C@@H](C)CO)S(=O)(=O)c2ccc(-c3ccc(F)cc3)cc2O[C@@H]1CN(C)C(=O)C1CCCCC1	13.9	-14.9	99.3*	95.3*	69.2	10.5	52.7*
N#C[C@@H]1[C@H](c2ccccc2)[C@@H](CO)N1C(=O)C1CCCC1	-10.9	17.3	32.8	nt	nt	nt	nt
C[C@H](CO)N1C[C@H](C)[C@H](CN(C)C(=O)Cc2ccccc2)OCCCC[C@H](C)Oc2ccc(N(C)C)cc2C1=O	-0.2	-39.0	104.2*	?	25.3	-10.1	-23.3
C[C@H](NC(=O)C[C@@H]1CC[C@H](NC(=O)c2cccnc2)[C@@H](CO)O1)c1ccccc1	nt	5.4	-22.5	nt	nt	nt	nt
O=C(c1cccc(F)c1)N1CCCCN2[C@H](C1)[C@@H](c1ccc(-c3cncnc3)cc1)[C@@H]2CO	-13.2	19.9	22.2	nt	nt	nt	nt
C[C@@H]1CN([C@H](C)CO)C(=O)Cc2cc(NC(=O)Nc3cccc4ccccc34)ccc2O[C@H]1CN(C)Cc1ccc2c(c1)OCO2	-2.6	7.8	?	106.8*	53.2	21.8	22.0
COc1ccc2c3c([nH]c2c1)[C@@H](CO)N(C(=O)c1ccncc1)CC31CCN(C(=O)Nc2cccc(F)c2)CC1	3.4	-54.8	nt	nt	nt	nt	nt
Cc1ccc(S(=O)(=O)N(C)C[C@@H]2Oc3ncc(C#Cc4ccc(C(F)(F)F)cc4)cc3C(=O)N([C@H](C)CO)C[C@@H]2C)cc1	nt	-44.8	?	89.1	112.0*	33.7	38.8*
CN(C)CC(=O)N1CC[C@@H]2[C@H]1c1cc(Br)ccc1N(C)[C@@H]2CO	-0.7	12.7	13.9	nt	nt	nt	nt
CO[C@@H]1CN(C)C(=O)c2cc(NC(=O)C3CCOCC3)ccc2OC[C@@H](C)N(CC2CC2)C[C@@H]1C	nt	-36.3	98.9*	46.4	10.2	-14.1	6.0
SMILES	C diff growth	Pf Dd2 growth	T cruzi growth-1	T cruzi growth-2	T cruzi growth-3	3T3 cytotox	NIH3T3 tox 2
CCCN1[C@@H]2c3ccc(C4=CCCC4)c(=O)n3C[C@@H]2[C@@H](CO)[C@@H]1C(=O)NCc1cccc(OC)c1	4.9	-8.3	101.4*	73.1	-36.5	19.5	?
C[C@@H]1CN([C@H](C)CO)C(=O)c2cc(NC(=O)c3ccccc3)ccc2O[C@@H](C)CCCCO[C@@H]1CN(C)S(=O)(=O)c1ccccc1	nt	-72.2	23.9	nt	nt	nt	nt
CCNC(=O)[C@@H]1[C@@H](CO)[C@@H]2Cn3c(ccc(-c4ccccc4OC)c3=O)[C@@H]2N1S(C)(=O)=O	-1.0	1.3	111.3*	-99.4	7.5	-26.0	-51.6
C[C@H](CO)N1C[C@H](C)[C@H](CN(C)C(=O)Nc2ccccc2)Oc2cc(C#Cc3ccccc3)ccc2S1(=O)=O	-19.5	-69.9	118.0*	106.6*	81.4	20.6	13.9
C[C@H](CO)N1C[C@H](C)[C@H](CN(C)Cc2cccc(C(=O)O)c2)OCc2ccccc2-c2c(n(C)c3ccccc23)C1=O	1.0	49.0	-16.3	nt	nt	nt	nt
COc1ccccc1C#Cc1cnc2c(c1)C(=O)N([C@@H](C)CO)C[C@H](C)[C@H](CN(C)C(=O)CC1CC1)O2	-1.9	-45.6	32.9	nt	nt	nt	nt
O=C(C[C@@H]1CC[C@@H]2[C@H](COC[C@@H](O)CN2S(=O)(=O)c2cccc(Cl)c2)O1)Nc1ccccc1	3.4	2.4	25.4	nt	nt	nt	nt
COCc1cn(CC[C@@H]2CC[C@@H](NC(=O)Cc3cccnc3)[C@H](CO)O2)nn1	0.4	11.6	-24.3	nt	nt	nt	nt
COc1ccccc1C#Cc1cnc2c(c1)C(=O)N([C@@H](C)CO)C[C@@H](C)[C@H](CN(C)C(=O)CC1CC1)O2	-5.2	-60.0	107.7*	112.0*	110.7*	13.3	44.8*
O=C([C@@H]1[C@@H](CO)[C@@H]2Cn3c(cccc3=O)[C@H]1N2CC1CCCCC1)N1CCOCC1	-0.5	nt	78.5	nt	nt	nt	nt

Screens (PubChem BioAssay)
